According to the supplement of paper PMC9135407:
Several values for one entry are separate records, joined by “and”; a condition that tells them apart may be missing. Equal values may be shown once. Where a name gives a salt, the structure may show the parent alone. The campaign covered roughly 5,800 compounds. About 620 (11%) showed activity. The entries come from a sample that favours actives as a whole. A number with no mark means an inactive call.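 How the source made its calls: active = score above a cut-off or among the top three wells of a plate; in these data no inactive exceeds 0.85.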

Test system: primary human hepatic stellate cells (donor 1)
Experiment: scaled lipid accumulation score (0 = DMSO-like, 1 = nortriptyline-like); higher = stronger HSC inactivation (lipid re-accumulation), active = hit call of the paper
Conditions: 48 h
[1] = library stock concentration: 1 mM
[2] = library stock concentration: 3.33 mM
[3] = library stock concentration: 10 mM
[4] = library stock concentration: 80 uM
[5] = library stock concentration: 400 uM
[6] = library stock concentration: 2 mM

Structure (SMILES): CCCCCCCC(=O)CC[C@@H]1[C@@H](C/C=C\CCCC(=O)O)[C@@H](O)C[C@H]1O [Unoprostone]
- scaled lipid accumulation score [1]: ≤ 0

Structure (SMILES): O=C(O)CCC/C=C\C[C@@H]1[C@@H](/C=C/C(=O)COc2cccc(C(F)(F)F)c2)[C@H](O)C[C@@H]1O [15-keto Fluprostenol]
- scaled lipid accumulation score [1]: ≤ 0

Structure (SMILES): COc1ccc(-n2nc(C(N)=O)c3c2C(=O)N(c2ccc(N4CCCCC4=O)cc2)CC3)cc1 [Apixaban]
- scaled lipid accumulation score [2]: ≤ 0
- scaled lipid accumulation score [3]: ≤ 0

Structure (SMILES): O=c1onc2cnc3ccccc3n12
- scaled lipid accumulation score [3]: 1.01 (active)

Structure (SMILES): CC(C)CCC[C@@H](C)[C@H]1CC[C@H]2[C@@H]3CC(=O)[C@@]4(O)C[C@@H](O)CC[C@]4(C)[C@H]3CC[C@]12C [5.alpha.-hydroxy-6-keto Cholesterol]
- scaled lipid accumulation score [1]: ≤ 0

Structure (SMILES): O=C(O)c1ccccc1 [Benzoic Acid]
- scaled lipid accumulation score [2]: ≤ 0
- scaled lipid accumulation score [3]: 0.005

Structure (SMILES): O=c1c(-c2ccccc2)c1-c1ccccc1 [diphenylcyclopropenone]
- scaled lipid accumulation score [3]: 1.25 (active)

Structure (SMILES): O=C(O)c1ccccc1 [Benzoic acid]
- scaled lipid accumulation score (library stock concentration: 16.4 mM): ≤ 0

Structure (SMILES): O=c1c2ccccc2oc2ccccc12 [Xanthone]
- scaled lipid accumulation score [2]: ≤ 0
- scaled lipid accumulation score [3]: ≤ 0

Structure (SMILES): Cc1ccccc1N1CCN(S(=O)(=O)C[C@]23CC[C@H](C[C@@H]2NC(=O)[C@@H](N)CCS(C)(=O)=O)C3(C)C)CC1 [L-368,899 hydrochloride]
- scaled lipid accumulation score [3]: 0.107

Structure (SMILES): O=P(O)(O)OC1[C@H](OP(=O)(O)O)[C@H](O)C(O)[C@H](O)[C@H]1OP(=O)(O)O (stereo partly drawn) [D-myo-Inositol-1,2,6-triphosphate (sodium salt)]
- scaled lipid accumulation score [1]: 0.004

Structure (SMILES): CCNC(=O)c1[nH]nc(-c2cc(Cl)c(O)cc2O)c1-c1ccc(OC)cc1
- scaled lipid accumulation score [2]: 0.6

Structure (SMILES): CCNC(=O)C1=C(c2ccc(OC)cc2)C(=C2C=C(Cl)C(O)=CC2=O)NN1
- scaled lipid accumulation score [3]: 0.897 (active)

Structure (SMILES): N=C(N)SCCC[C@H](N)C(=O)O [Thioarginine (hydrobromide)]
- scaled lipid accumulation score [1]: ≤ 0

Structure (SMILES): NCC(O)CC(=O)O (stereo not drawn) [Aminohydroxybutyric acid]
- scaled lipid accumulation score [3]: 0.017

Structure (SMILES): CN1CCN(c2ccc(OC(F)(F)F)c(Nc3ncc4c(n3)-c3c(c(C(N)=O)nn3CCO)CC4)c2)CC1 [listing 1 of 2 here]
- scaled lipid accumulation score [4]: ≤ 0
- scaled lipid accumulation score [5]: ≤ 0
- scaled lipid accumulation score [6]: 0.15
- scaled lipid accumulation score [2]: ≤ -0.009
- scaled lipid accumulation score [3]: 0.668

Structure (SMILES): CNC(=O)c1nn(C)c2c1C(C)(C)Cc1cnc(Nc3ccc(N4CCN(C)CC4)cc3)nc1-2
- scaled lipid accumulation score [2]: 0.148
- scaled lipid accumulation score [3]: ≤ 0

Structure (SMILES): CN1CCN(c2ccc(OC(F)(F)F)c(Nc3ncc4c(n3)-c3c(c(C(N)=O)nn3CCO)CC4)c2)CC1 [listing 2 of 2 here]
- scaled lipid accumulation score [3]: 0.879 (active)

Structure (SMILES): COc1cc(Br)c(S(=O)(=O)Nc2ccc(Cl)c(O[C@@H]3CCN(C)C3)c2)cc1OC
- scaled lipid accumulation score [3]: 0.116

Structure (SMILES): COc1cc2c(cc1OC)[C@@H]1C(=O)c3ccc4c(c3O[C@@H]1CO2)C=CC(C)(C)O4 [Deguelin(-)]
- scaled lipid accumulation score [3]: ≤ 0

Structure (SMILES): CCCCCCCCCCCCC/C=C/[C@@H](O)[C@H](CO)NC(=O)CCCCCCC [C8 Ceramide]
- scaled lipid accumulation score [1]: ≤ -0.021

Structure (SMILES): CCCCCCCCCCCCC/C=C/[C@@H](O)[C@H](CO)NC(=O)CCCCCCC [C-8 Ceramide]
- scaled lipid accumulation score [1]: ≤ 0

Structure (SMILES): CCOC(=O)[C@@H](C)Oc1cccc2c(=O)n(CC(=O)Nc3ccc4c(c3)OCCO4)ccc12
- scaled lipid accumulation score [3]: 0.249

Structure (SMILES): O=C(NCCCNc1nc(Nc2cccc(CN3CCOCC3)c2)ncc1C1CC1)C1CCC1
- scaled lipid accumulation score [4]: ≤ 0
- scaled lipid accumulation score [5]: 0.064
- scaled lipid accumulation score [6]: 0.072
- scaled lipid accumulation score [3]: 0.406

Structure (SMILES): CN(C)CCCNC(=O)[C@@H]1C[C@H](CN2CCOCC2)CN(Cc2ccc3ccccc3c2)C1
- scaled lipid accumulation score [3]: 0.993 (active)

Structure (SMILES): COc1ccccc1OCCNCC(O)COc1cccc2[nH]c3ccccc3c12 (stereo not drawn) [Carvedilol] [listing 1 of 5 here]
- scaled lipid accumulation score [3]: 0.936 (active)

Structure (SMILES): CC(C)(C)NCC(O)COc1cccc2[nH]c(=O)[nH]c12 (stereo not drawn)
- scaled lipid accumulation score [3]: ≤ -0.047

Structure (SMILES): COc1ccccc1OCCNCC(O)COc1cccc2[nH]c3ccccc3c12 (stereo not drawn) [Carvedilol] [listing 2 of 5 here]
- scaled lipid accumulation score [2]: ≤ 0
- scaled lipid accumulation score (library stock concentration: 4.9 mM): 0.302 and 0.4

Structure (SMILES): COc1ccccc1OCCNCC(O)COc1cccc2[nH]c3ccccc3c12 (stereo not drawn) [Carvedilol] [listing 3 of 5 here]
- scaled lipid accumulation score [3]: 1.57 (active)

Structure (SMILES): COc1ccccc1OCC(O)COC(N)=O (stereo not drawn) [Methocarbamol]
- scaled lipid accumulation score: ≤ 0
- scaled lipid accumulation score [2]: ≤ 0
- scaled lipid accumulation score (library stock concentration: 8.3 mM): ≤ -0.001
- scaled lipid accumulation score [3]: ≤ 0

Structure (SMILES): CC(C)NC[C@H](O)COc1cccc2[nH]ccc12 [(S)-(-)-Pindolol]
- scaled lipid accumulation score [3]: 0.001

Structure (SMILES): CC(C)NCC(O)COc1cccc2[nH]ccc12 (stereo not drawn)
- scaled lipid accumulation score [3]: ≤ 0

Structure (SMILES): CC(C)NC[C@H](O)COc1cccc2[nH]ccc12 [S(-)-Pindolol]
- scaled lipid accumulation score [3]: ≤ -0.07

Structure (SMILES): COc1ccccc1OCC(O)CO (stereo not drawn) [Guaifenesin]
- scaled lipid accumulation score: ≤ 0
- scaled lipid accumulation score [2]: ≤ 0
- scaled lipid accumulation score [3]: 0.084 and ≤ 0

Structure (SMILES): COc1ccccc1OCCNCC(O)COc1cccc2[nH]c3ccccc3c12 (stereo not drawn) [Carvedilol] [listing 4 of 5 here]
- scaled lipid accumulation score [3]: 1.18 (active)

Structure (SMILES): COc1ccccc1OCCNCC(O)COc1cccc2[nH]c3ccccc3c12 (stereo not drawn) [Carvedilol tartrate]
- scaled lipid accumulation score [3]: 0.276

Structure (SMILES): COc1ccccc1OCCNCC(O)COc1cccc2[nH]c3ccccc3c12 (stereo not drawn) [Carvedilol] [listing 5 of 5 here]
- scaled lipid accumulation score [3]: 1.1 (active)

Structure (SMILES): CC(C)NCC(O)COc1cccc2[nH]ccc12 (stereo not drawn) [Pindolol]
- scaled lipid accumulation score: ≤ 0
- scaled lipid accumulation score (library stock concentration: 8.1 mM): ≤ -0.006 and 0.131
- scaled lipid accumulation score [3]: ≤ 0 and ≤ -0.055 and 0.071

Structure (SMILES): C[C@](N)(Cc1ccc(O)cc1)C(=O)O [L-alpha-Methyl-p-tyrosine]
- scaled lipid accumulation score [3]: 0.166

Structure (SMILES): CC(C)(C)NS(=O)(=O)c1cncc(-c2cc(F)c3nc(N)nn3c2)c1
- scaled lipid accumulation score [2]: ≤ 0
- scaled lipid accumulation score [3]: ≤ -0.001

Structure (SMILES): O=C(Cc1ccccc1)NO [Phenylacetohydroxamic acid]
- scaled lipid accumulation score [3]: ≤ 0

Structure (SMILES): CCCC(=O)O[C@]1(C(=O)COC(C)=O)CC[C@H]2[C@@H]3C[C@H](F)C4=CC(=O)C=C[C@]4(C)[C@@]3(F)[C@@H](O)C[C@@]21C [Difluprednate]
- scaled lipid accumulation score [2]: ≤ 0
- scaled lipid accumulation score [3]: ≤ -0.001
